# SKKanGAS inh: S. pyogenes SKKanGAS growth inhibitors in kanamycin, primary screen, streptokinase expression inhibitor project, SKKanGAS strain, BacTiter-Glo luminescence | 6 h | hit rate 1.3% among 300,000 | AID 1662, 2009 | inhibition, % at 7.5 µM;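 active = mean replicate score, as percent of positive control median, at least 50; inconclusive = mean below 50 but one replicate at or above 50; inactive = mean and every replicate below 50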;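 note: strain carries kanamycin resistance gene driven by streptokinase promoter and grows in 40 µg/ml kanamycin; loss of luminescence reflects streptokinase promoter inhibition or plain growth inhibition; 0% = median of DMSO wells and 100% = positive control at its reference dose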
# Beta cell apopt: inhibitors of cytokine-induced beta cell apoptosis, primary screen, luminescence; INS-1E cytokine-induced death, ATP luminescence, 48 h; percent of positive-control rescue, neutral wells zero; protection from apoptosis, % (no concentration beside the values); hit rate 0.8% among 300,000; AID 435005, 2010;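 active = Every replicate reaches about 75%, or at least half do and their mean reaches it too, limit read from the data; inconclusive = At least half of replicates reach the limit but their mean does not; inactive = Under half of replicates reach the limit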;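 note: 0% = cytokine-treated negative control wells and 100% = positive control rescue; higher means more ATP so stronger rescue from cytokine killing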
# Mdm2-MdmX inh: inhibitors of human Mdm2-MdmX association, primary screen, cell-based, luminescence, split luciferase, SaOS-2, uHTS; SaOS-2 split-luciferase Mdm2/MdmX complementation; inhibition, % at 8 µM; hit rate 3% among 330,000;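 active = inhibition of at least 50% at 8 µM in the primary screen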
# Target sequence (O15151 whole entry, looked up): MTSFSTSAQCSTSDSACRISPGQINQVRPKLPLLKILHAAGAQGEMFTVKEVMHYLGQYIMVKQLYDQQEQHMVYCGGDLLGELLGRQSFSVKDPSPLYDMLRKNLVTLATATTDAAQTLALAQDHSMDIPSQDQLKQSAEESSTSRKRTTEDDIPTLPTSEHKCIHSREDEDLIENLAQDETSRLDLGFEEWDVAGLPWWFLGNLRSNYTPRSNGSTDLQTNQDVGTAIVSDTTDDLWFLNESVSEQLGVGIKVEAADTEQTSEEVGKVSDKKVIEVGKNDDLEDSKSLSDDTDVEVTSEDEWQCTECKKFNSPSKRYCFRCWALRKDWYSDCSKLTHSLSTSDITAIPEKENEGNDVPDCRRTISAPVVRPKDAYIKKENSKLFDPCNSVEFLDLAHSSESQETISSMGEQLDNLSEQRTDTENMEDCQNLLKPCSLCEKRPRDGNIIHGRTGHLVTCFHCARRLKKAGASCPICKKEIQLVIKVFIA
# Target sequence (Q00987 whole entry, looked up): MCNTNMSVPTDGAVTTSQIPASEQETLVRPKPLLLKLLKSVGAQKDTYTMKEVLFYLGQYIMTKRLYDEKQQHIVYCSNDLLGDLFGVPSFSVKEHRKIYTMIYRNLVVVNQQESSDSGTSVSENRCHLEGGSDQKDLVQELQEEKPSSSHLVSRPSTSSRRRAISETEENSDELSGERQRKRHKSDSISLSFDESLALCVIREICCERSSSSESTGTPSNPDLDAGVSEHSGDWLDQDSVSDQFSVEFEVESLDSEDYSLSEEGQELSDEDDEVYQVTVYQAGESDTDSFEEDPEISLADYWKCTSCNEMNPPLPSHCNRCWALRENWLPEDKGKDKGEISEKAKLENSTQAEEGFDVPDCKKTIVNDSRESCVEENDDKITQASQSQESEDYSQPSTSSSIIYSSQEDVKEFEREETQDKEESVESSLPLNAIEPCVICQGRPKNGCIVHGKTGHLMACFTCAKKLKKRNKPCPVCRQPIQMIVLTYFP
# MPTP inh: mitochondrial permeability transition pore inhibitors, primary screen, biochemical, isolated mouse mitochondria, absorbance; Ca2+ swelling absorbance, 30 min; inhibition, % at 10 µM; hit rate 1.4% among 360,000; AID 602449, 2012;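 active = inhibition of 50% or more, scaled per plate between neutral and stimulator controls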;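 note: 0% = DMSO wells given calcium and 100% = 1 mM EGTA wells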
# GRIN3A LBD mod: binders of NR3A ligand-binding domain, primary screen, biophysical, differential scanning fluorimetry, uHTS. hit rate 2.5% among 340,000. NR3A LBD differential scanning fluorimetry, Tm shift; 0% = protein alone, 100% = glycine-bound protein. Tm shift relative to glycine control, % at 25 µM. AID 1259313, 2017. Glutamate receptor ionotropic, NMDA 3A (GRIN3A) ligand-binding domain;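 active = melting temperature shift of at least 10% of the positive control shift, at one fixed dose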
# CSC inhib: cancer stem cell viability inhibitors, primary screen, luminescence | inhibition, % at 7.5 µM | cancer stem cell-like cells viability | hit rate 1.1% among 300,000; in the data active = inhibition above about 75%; inconclusive = no clear call, values can overlap the other calls; tested in HMLE shEcad cells
# The depositor's hits bear a star; ? = inconclusive; . = no result given. Most compounds without a hit are left out; they make up all but 6.9% or so of the library.
SMILES,SKKanGAS inh,Beta cell apopt,Mdm2-MdmX inh,MPTP inh,GRIN3A LBD mod,CSC inhib
COc1ccc(S(=O)(=O)N2CCCCCC2)cc1C(=O)Nc1ccccn1,-4,-7,6,2,-5,.
COc1cc(OC)cc(C(=O)Nc2ccc3nc4n(c(=O)c3c2)CCCCC4)c1,6,3,-53,0,-3,43
COc1cc(NS(=O)(=O)N2CCCC2)cc(OC)c1OC,-1,-7,6,2,15*,-15
Cc1ccc(/C=C2/CNC/C(=C/c3ccc(C)cc3)C2=O)cc1,.,.,.,0,31*,.
Cn1cc(/C=C2\SC(=S)N(NC(=O)c3ccccc3Cl)C2=O)c2ccccc21,.,3,.,0,12*,11
CN1CCN(C(=O)c2ccc(S(=O)(=O)N(C)c3ccccc3)cc2)CC1,.,.,.,-2,.,.
Cc1ccc2nc(N/N=C/c3ccccc3F)nc(-c3ccccc3)c2c1,106*,16,21,18,13*,2
O=C1OCCN1C(=O)[C@H]1[C@H](c2ccccc2)C(c2cccc(Cl)c2)=NN1c1ccc(Br)cc1,.,.,21,1,7,.
CC(C)(C)NC(=O)Cn1nnc(-c2ccc(OCc3c(F)cccc3Cl)cc2)n1,13,8,30,1,-6,78*
O=C(NN1C(=O)/C(=C/c2cccc(O)c2)SC1=S)c1ccccc1O,-3,1,24,1,23*,6
O=S(=O)(NCC(c1ccccc1)N1CCC(O)CC1)c1ccc(Cl)cc1 (stereo not drawn),2,-5,-8,0,-2,2
COC(=O)c1ccccc1NC(=O)CNc1ccc(F)c(S(=O)(=O)N2CCOCC2)c1,.,-8,-8,0,0,-14
Cc1ccn2c(NC3CCCCC3)c(-c3cccc(-c4cccc(Cl)c4)c3)nc2c1,32,-1,44,7,-7,102*
COc1ccccc1[C@@H]1C(c2cccc(Cl)c2)=NN(c2ccccc2)[C@H]1C(=O)N1CCOC1=O,6,-3,11,-1,-2,19
CCc1ccccc1NC(=O)NNS(=O)(=O)c1cc(C)ccc1C,51*,-13,-3,-1,1,-3
C[C@]12CC(O)C3C(CCC4=CC(=O)CC[C@@]43C)C1CCC2c1csc(-c2ccccc2)n1 (stereo partly drawn),18,36,19,1,13*,11
C[C@]12CCC(O)CC1CCC1C2CC[C@]2(C)C(c3cc(C(F)(F)F)n[nH]3)CCC12 (stereo partly drawn),106*,19,29,-3,24*,112*
CC(/C=C1\SC(=S)N(CCC(=O)Nc2ccccc2O)C1=O)=C\c1ccccc1,29,1,28,0,20*,-5
O=C(COc1ccc(Cl)cc1)N(Cc1ccc(F)cc1)C1CCS(=O)(=O)C1 (stereo not drawn),7,-5,17,0,2,-7
CCOC(=O)c1c(C)n(C)c2cc(-c3cccc(C(F)(F)F)c3)c(O)cc12,1,-3,-23,1,13*,0
Cc1cc(S(=O)(=O)N2CCOCC2)ccc1OCC(=O)Nc1cccc(F)c1,-2,.,8,0,37*,6
CCOC(=O)C1CCN(C(=O)C(CCSC)NC(=O)c2ccccc2OC)CC1 (stereo not drawn),.,-4,-6,1,2,-12
C#CCOCCOCCOCCNc1nc(N2CCN(C(=O)CCCCCCCCCCNC(=O)[C@H]([C@@H](C)CC)n3cc(CCCCN=C(N)N)nn3)CC2)nc(N2CCN(C(=O)CCCCCCCCCCNC(=O)[C@H](CO)n3cc(CCCCCN)nn3)CC2)n1,.,108*,4,20,17*,18
CCOCCCn1c(=N)c(S(=O)(=O)c2ccc(C)cc2)cc2c(=O)n3cc(C)ccc3nc21,5,-11,33,6,-24,-5
CCCCOc1ccc(CN=C(N)N)cc1Cl,11,36,47,-4,1,18
SMILES,SKKanGAS inh,Beta cell apopt,Mdm2-MdmX inh,MPTP inh,GRIN3A LBD mod,CSC inhib
CC(C)NC(=O)c1cnc(N2CCN(c3ccccn3)CC2)c2ccccc12,-8,1,-5,-1,0,4
COc1cc(/C=N/NS(=O)(=O)c2ccc3ccccc3c2)ccc1OCc1ccc(C(=O)O)cc1,55*,2,50,3,-7,12
Cc1cc(NC(=O)/C=C/c2cccc(Cl)c2)n(-c2nc3ccccc3[nH]2)n1,17,59,43,3,11*,-3
O=C(Nc1cc(Cl)ccc1F)C1=COCCO1,-7,-6,-6,-1,.,.
CC(C)CN(CC(C)C)C(=O)c1cc(S(=O)(=O)N2CCCCC2)c[nH]1,-4,3,25,2,-1,-15
Nc1c(Cl)cc(-c2[nH]c3cc(C(=O)NCCO)ccc3c(=O)c2O)cc1Cl,5,5,-7,2,-2,4
COc1ccc(CCNC(=O)CSc2nc3c(sc(=S)n3-c3ccccc3)c(=O)[nH]2)cc1OC,.,.,.,0,.,.
O=C(C(=O)N1CCCN(Cc2ccc(F)cc2)CC1)c1ccccc1,.,.,.,-2,.,.
CCc1cccc2c(/C=N/NC(=O)c3cccc(S(=O)(=O)Nc4ccccc4Cl)c3)c[nH]c12,43,.,15,-3,27*,16
O=C1/C(=C\c2ccco2)SC(=S)N1Cc1ccccc1,38,-11,39,3,-7,-19
Cc1ccc(N2CCN(C(=O)c3ccccc3)CC2)c(C)c1,4,1,6,0,7,-4
CN1/C(=C\C(=S)NC(=O)c2cccc(Br)c2)C(C)(C)c2ccccc21,-7,116*,16,6,0,10
COCCn1c(C)cc(C(=O)CSc2ccc(NC(C)=O)cc2)c1C,-5,3,35,0,2,4
N/C(=N\S(=O)(=O)c1cc(C(F)(F)F)cc(C(F)(F)F)c1)c1ccncc1,-12,-9,9,3,15*,5
COc1cc(CCC(=O)Nc2ccc(C)c(S(=O)(=O)N3CCCCCC3)c2)cc(OC)c1OC,.,14,35,0,-2,.
COc1ccc(C(N)=O)c(OCC(=O)Nc2cc(C)on2)c1,.,-5,0,0,15*,7
CCn1c(=O)n(CC(=O)NCc2ccco2)c(=O)c2ccccc21,-7,-5,-16,14,11*,-12
CCOC(=O)[C@]12CCC=C1N(Cc1ccc(Cl)cc1Cl)C(=O)[C@H](CC(=O)N1CCN(C(=O)c3ccco3)CC1)C2,.,.,.,-2,.,.
CS(=O)(=O)c1ccccc1-c1nnc(NC(=O)c2ccc(S(=O)(=O)N3CCCC3)cc2)o1,6,-1,7,-1,-1,3
O=S(=O)(Nc1ccc(-n2cnnn2)cc1)c1cccc(F)c1,.,.,-10,-2,0,.
